# According to PubChem BioAssay:
# Where “and” joins values, the source holds several entries; their conditions need not be identical. Identical values can stand only once. Records with an inconclusive call do not appear. Calls of active or inactive are those of the source.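 Rule for the calls, unless noted: active = normalized viability below 100% at a tested concentration; inactive = the rest.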
# What was measured:
# [1] = growth inhibition of DIPG glioma cells, dose response, cell-based, SU-DIPG-XVII, MIPE5.0, CellTiter-Glo, qHTS (AID 1347060; cut-off not given, nearly all actives have AC50 up to about 26 µM;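 note: cells exposed to compound for 48 hours before viability readout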); settings: SU-DIPG-XVII viability, CellTiter-Glo ATP luminescence
# [2] = growth inhibition of DIPG glioma cells, dose response, cell-based, SU-DIPG-XIII, MIPE4.0, CellTiter-Glo, qHTS (AID 1347061; cut-off not given, nearly all actives have AC50 up to about 37 µM;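 note: cells exposed to compound for 48 hours before readout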); settings: SU-DIPG-XIII viability, CellTiter-Glo ATP luminescence
# [3] = growth inhibition of DIPG glioma cells, dose response, cell-based, JHH-DIPG-1, MIPE4.0, CellTiter-Glo, qHTS (AID 1347062; cut-off not given, nearly all actives have AC50 up to about 27 µM); settings: JHH-DIPG-1 viability, CellTiter-Glo ATP luminescence
# [4] = growth inhibition of DIPG glioma cells, dose response, cell-based, SU-DIPG-XIII, MIPE5.0, CellTiter-Glo, qHTS (AID 1347064; cut-off not given, nearly all actives have AC50 up to about 23 µM); settings: SU-DIPG-XIII viability, CellTiter-Glo ATP luminescence
# [5] = SU-DIPG-VI glioma cell viability, MIPE4.0 library, CellTiter-Glo luminescence, qHTS (AID 1347066; cut-off not given, nearly all actives have AC50 up to about 30 µM;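 note: cells exposed to compound for 48 hours before readout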); settings: CellTiter-Glo ATP luminescence
# [6] = JHH-DIPG-1 glioma cell viability, MIPE5.0 library, CellTiter-Glo luminescence, qHTS (AID 1347067; cut-off not given, nearly all actives have AC50 up to about 26 µM;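 note: cells exposed to compound for 48 hours before readout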); settings: JHH-DIPG-1 glioma viability, CellTiter-Glo ATP luminescence
# [7] = SU-DIPG-XXV glioma cell viability, MIPE5.0 library, qHTS (AID 1347068; cut-off not given, nearly all actives have IC50 up to about 30 µM)
# [8] = sensitizers of A549 cells to miR-34 induction, primary screen, imaging, A549 dox-inducible miR-34, nuclei and caspase counts (AID 1347080;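 active = compounds whose cell count with miR-34 switched on is under 0.7 times the count with it off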); settings: A549 miR-34 inducible, Hoechst nuclei count, 48 h
# [9] = modifiers of HSF1 nuclear foci, imaging, Selleck Cancer Library (AID 1347162; in the data active = plate-normalised HSF1 focus index below about 0.46); settings: human cells, at 10 µM; SSMD: measured here: HSF1 foci SSMD mean; cell count: measured here: cell number; plate-normalised HSF1 focus index: stronger effect = lower value
# [10] = survival rescue of mitochondrial mutant cells in low glucose, primary screen, MELAS cybrids, Rieske KO mouse fibroblasts, CellTiter-Glo (AID 1508586;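 active = mean z-score across replicates of 1.96 or higher in either the MELAS or the Rieske mutant cell line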;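 note: z relative to plate mean and SD of compound and empty wells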)
# [11] = ovarian cancer cell viability with rucaparib, profiling panel, oncology-focused library, rucaparib conditional (AID 1508598); settings: patient-derived ovarian cancer cells, CellTiter-Glo viability, 144 h, stronger effect = lower value
# [12] = LFS_MB_P medulloblastoma growth inhibition, cell-based, chromothripsis tumors, cisplatin or BGB combos (AID 1671449; in the data active = inhibition above about 80%;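 note: cells exposed for 96 hours; 0% = vehicle DMSO and 100% = killing by high DMSO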); settings: LFS_MB_P medulloblastoma cells
# [13] = HDN33 neuroblastoma growth inhibition, cell-based, chromothripsis tumors, cisplatin or BGB combos (AID 1671450; in the data active = inhibition above about 80%;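 note: cells exposed to compound for four days; 0% = vehicle DMSO and 100% = cell killing by high DMSO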); settings: HDN33 neuroblastoma cells, stronger effect = higher value
# [14] = ICB984 medulloblastoma cell growth inhibition, synergistic combos for chromothripsis tumors, cisplatin or BGB combos (AID 1671451; call rule not given here;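 note: cells exposed for 96 hours before readout; 0% = vehicle DMSO and 100% = killing by high DMSO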); settings: ICB984 medulloblastoma cells, drug combinations, stronger effect = higher value
# [15] = HTB85 osteosarcoma cell growth inhibition, synergistic combos for chromothripsis tumors, BGB or cisplatin IC20 combos (AID 1671453; in the data active = inhibition above about 80%;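 note: cells exposed for 96 hours before readout; 0% = vehicle DMSO and 100% = high DMSO killing control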); settings: HTB85 osteosarcoma cells, drug combinations, stronger effect = higher value
# [16] = MDA-MB-436 breast carcinoma cell growth inhibition, synergistic combos for chromothripsis tumors, BGB or cisplatin combos (AID 1671458; call rule not given here;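 note: cells exposed for 96 hours; 0% = vehicle DMSO and 100% = killing by high DMSO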); settings: MDA-MB-436 breast carcinoma growth inhibition, drug combinations, stronger effect = higher value
# [17] = growth inhibition of BT084 medulloblastoma cells, cell-based, ICGC_MB145, cisplatin and BGB IC40 combos (AID 1671461; in the data active = inhibition above about 80%;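 note: cells exposed to drugs for 96 hours; 0% = vehicle DMSO and 100% = high DMSO full killing control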); settings: drug combinations, stronger effect = higher value
# [18] = growth inhibition of RCMB18 medulloblastoma cells, cell-based, cisplatin and BGB IC40 combos (AID 1671462; in the data active = inhibition above about 80%;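 note: cells exposed to compound for four days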); settings: stronger effect = higher value
smiles,measurement,setting,value
O=C(c1cc(Cc2n[nH]c(=O)c3ccccc23)ccc1F)N1CCN(C(=O)C2CC2)CC1,AC50,[1],20.9 µM (active)
same,AC50,[2],18.7 µM (active)
same,outcome,[3],inactive
same,outcome,[4],inactive
same,outcome,[5],inactive
same,outcome,[6],inactive
same,outcome,[7],inactive
same,fold change,"[8]; stronger effect = lower value, cell number ratio, induced over uninduced",0.871 (inactive)
same,fold change,[8]; measured here: relative caspase fold change +Dox/-Dox,1.53
same,cell count,"[8]; measured here: total cells with miR-34 induction, stronger effect = lower value",4680
same,cell count,[8]; measured here: total cells without miR-34 induction,5380
same,SSMD,[9],2.16
same,cell count,[9],7320
same,plate-normalised HSF1 focus index,[9],1.13 (inactive)
same,z-score,"[10]; MELAS cybrid survival, CellTiter-Glo 48 h, stronger effect = higher value",-0.516 (inactive)
same,z-score,"[10]; Rieske KO mouse fibroblast survival, CellTiter-Glo 72 h",0.876
same,viability,"[11]; at 0.000305 µM, OCI-C5x cells, with rucaparib 10 µM, 100% = cells with rucaparib alone",125% (inactive)
same,viability,"[11]; at 0.000305 µM, OCI-C5x cells, without rucaparib",123% (inactive)
same,viability,"[11]; at 0.000305 µM, OCI-P5x cells, with rucaparib 20 µM, 100% = cells with rucaparib alone",96.5% (active)
same,viability,"[11]; at 0.000305 µM, OCI-P5x cells, without rucaparib",101% (inactive)
same,viability,"[11]; at 0.00122 µM, OCI-C5x cells, with rucaparib 10 µM, 100% = cells with rucaparib alone",132% (inactive)
same,viability,"[11]; at 0.00122 µM, OCI-C5x cells, without rucaparib",122% (inactive)
same,viability,"[11]; at 0.00122 µM, OCI-P5x cells, with rucaparib 20 µM, 100% = cells with rucaparib alone",104% (inactive)
same,viability,"[11]; at 0.00122 µM, OCI-P5x cells, without rucaparib",97% (active)
same,viability,"[11]; at 0.00488 µM, OCI-C5x cells, with rucaparib 10 µM, 100% = cells with rucaparib alone",128% (inactive)
same,viability,"[11]; at 0.00488 µM, OCI-C5x cells, without rucaparib",120% (inactive)
same,viability,"[11]; at 0.00488 µM, OCI-P5x cells, with rucaparib 20 µM, 100% = cells with rucaparib alone",101% (inactive)
same,viability,"[11]; at 0.00488 µM, OCI-P5x cells, without rucaparib",92.4% (active)
same,viability,"[11]; at 0.0195 µM, OCI-C5x cells, with rucaparib 10 µM, 100% = cells with rucaparib alone",114% (inactive)
same,viability,"[11]; at 0.0195 µM, OCI-C5x cells, without rucaparib",123% (inactive)
same,viability,"[11]; at 0.0195 µM, OCI-P5x cells, with rucaparib 20 µM, 100% = cells with rucaparib alone",96.5% (active)
same,viability,"[11]; at 0.0195 µM, OCI-P5x cells, without rucaparib",87.9% (active)
same,viability,"[11]; at 0.0781 µM, OCI-C5x cells, with rucaparib 10 µM, 100% = cells with rucaparib alone",118% (inactive)
same,viability,"[11]; at 0.0781 µM, OCI-C5x cells, without rucaparib",119% (inactive)
same,viability,"[11]; at 0.0781 µM, OCI-P5x cells, with rucaparib 20 µM, 100% = cells with rucaparib alone",104% (inactive)
same,viability,"[11]; at 0.0781 µM, OCI-P5x cells, without rucaparib",96% (active)
same,viability,"[11]; at 0.313 µM, OCI-C5x cells, with rucaparib 10 µM, 100% = cells with rucaparib alone",118% (inactive)
same,viability,"[11]; at 0.313 µM, OCI-C5x cells, without rucaparib",123% (inactive)
same,viability,"[11]; at 0.313 µM, OCI-P5x cells, with rucaparib 20 µM, 100% = cells with rucaparib alone",96.9% (active)
same,viability,"[11]; at 0.313 µM, OCI-P5x cells, without rucaparib",85.5% (active)
same,viability,"[11]; at 1.25 µM, OCI-C5x cells, with rucaparib 10 µM, 100% = cells with rucaparib alone",123% (inactive)
same,viability,"[11]; at 1.25 µM, OCI-C5x cells, without rucaparib",117% (inactive)
same,viability,"[11]; at 1.25 µM, OCI-P5x cells, with rucaparib 20 µM, 100% = cells with rucaparib alone",94.6% (active)
same,viability,"[11]; at 1.25 µM, OCI-P5x cells, without rucaparib",75.5% (active)
same,viability,"[11]; at 5 µM, OCI-C5x cells, with rucaparib 10 µM, 100% = cells with rucaparib alone",105% (inactive)
same,viability,"[11]; at 5 µM, OCI-C5x cells, without rucaparib",115% (inactive)
same,viability,"[11]; at 5 µM, OCI-P5x cells, with rucaparib 20 µM, 100% = cells with rucaparib alone",86.1% (active)
same,viability,"[11]; at 5 µM, OCI-P5x cells, without rucaparib",66.2% (active)
same,inhibition,"[12]; at 0.5 µM, stronger effect = higher value",-24.7% (inactive) and -29.1% (inactive)
same,inhibition,"[12]; measured here: combination with BGB IC20, at 0.005 µM",-26.5% and -12.3%
same,inhibition,"[12]; measured here: combination with BGB IC40, at 0.005 µM",-9.06% and -12.6%
same,inhibition,"[12]; measured here: combination with BGB IC40, at 0.05 µM",-0.874% and -8.68%
same,inhibition,"[12]; measured here: combination with cisplatin, at 0.5 µM, stronger effect = higher value",-41.7% and -35.8%
same,inhibition,"[12]; measured here: combination with cisplatin, at 5 µM, stronger effect = higher value",-43.9% and -38.7%
same,inhibition,"[13]; BGB combo, at 5 µM",14.5% and 9.24%
same,inhibition,[13]; at 0.5 µM,9.6% (inactive) and 3.35% (inactive)
same,inhibition,"[13]; cisplatin combo, at 5 µM",34.3% and 41.4%
same,inhibition,"[13]; measured here: with BGB IC20 combination, at 0.5 µM",5.51% and -1.25%
same,inhibition,"[13]; measured here: with cisplatin IC20 combination, at 0.5 µM",12.4% and 7.9%
same,inhibition,"[13]; single agent, at 5 µM",33% and 44.4%
same,inhibition,"[14]; BGB IC20 combo, at 0.005 µM",-15.2% and -6.05%
same,inhibition,"[14]; BGB IC40 combo, at 0.005 µM",-0.22% and -27.2%
same,inhibition,"[14]; BGB IC40 combo, at 0.05 µM",-4.94% and -12.9%
same,inhibition,[14]; at 0.5 µM,-19.9% (inactive) and -38.5% (inactive)
same,inhibition,"[14]; cisplatin combo, at 0.05 µM",-4.94% and -17.3%
same,inhibition,"[14]; cisplatin combo, at 0.5 µM",-29% and -53.3%
same,inhibition,"[14]; cisplatin combo, at 5 µM",-23.6% and -39.9%
same,inhibition,"[14]; measured here: 5 uM single agent, at 5 µM",-15.8% and -10.7%
same,inhibition,[15]; at 0.5 µM,-1.59% (inactive) and -5.82% (inactive)
same,inhibition,"[15]; measured here: with BGB IC20, at 0.5 µM",-20% and -25.5%
same,inhibition,"[15]; measured here: with BGB IC20, at 5 µM",-17% and 2.87%
same,inhibition,"[15]; measured here: with cisplatin IC20, at 0.5 µM",8.83% and 6.96%
same,inhibition,"[15]; measured here: with cisplatin IC20, at 5 µM",18.3% and 28.5%
same,inhibition,"[15]; single agent, at 5 µM",9.91% and 21.3%
same,inhibition,[16]; at 0.5 µM,6.46% (inactive) and -12% (inactive)
same,inhibition,"[16]; measured here: BGB combination, at 0.5 µM",1.64% and -35.6%
same,inhibition,"[16]; measured here: BGB combination, at 5 µM",-1.2% and -15.8%
same,inhibition,"[16]; measured here: cisplatin combination, at 0.5 µM",-0.142% and -2.85%
same,inhibition,"[16]; measured here: cisplatin combination, at 5 µM",30.4% and 14.1%
same,inhibition,[17]; at 0.5 µM,-15.3% (inactive) and -32.2% (inactive)
same,inhibition,"[17]; cisplatin combination, at 0.5 µM",-11.1% and -29.9%
same,inhibition,"[17]; cisplatin combination, at 5 µM",-16.5% and -11.4%
same,inhibition,"[17]; measured here: BGB IC40 combination 0.05 uM, at 0.05 µM",-6.85% and 14.5%
same,inhibition,"[17]; single agent, at 5 µM",-19.8% and -50%
same,inhibition,[18]; at 0.5 µM,-14.1% (inactive) and 10.3% (inactive)
same,inhibition,"[18]; cisplatin combo, at 5 µM",0.788% and 11.5%
same,inhibition,"[18]; measured here: BGB IC40 combination, at 0.05 µM",-1.19% and -22.9%
same,inhibition,"[18]; measured here: combination with cisplatin, at 0.5 µM",-43.2% and 20.2%
same,inhibition,"[18]; single agent, at 5 µM",-22.3% and -45%
